# PubChem BioAssay (NCATS)
# Several values for one entry are separate records, joined by “and”; a condition that tells them apart may be missing. Equal values may be shown once. Results filed as inconclusive are left out. Where a call stands in place of a potency, no number is given. Values without a mark were called inactive. Activity calls are given as the source filed them. Unless noted, calls come from the whole dose curve; as a rule, active = well fitted curve in the direction sought with a large enough effect; inconclusive = small, poorly fitted or top-dose-only effect, or another doubt; inactive = no such curve, though single readings can be large; an effect the other way counts as inactive or inconclusive.
# Key:
# [1] = molecular target: Cytochrome P450 2D6 (Homo sapiens) (UniProt P10635); assay: Cytochrome P450 family 2 subfamily D member 6 (CYP2D6) small molecule antagonists: luciferase biochemical (cell-free) qHTS assay (AID 1645840; active = well fitted curve in the direction sought with a large enough effect in the repeat runs; an effect the other way counts as inactive or inconclusive; note: nearly all actives have a fitted effect of over 55% in size; note: potency is the fitted concentration of half-maximal effect; for activity change, negative = inhibition: series mostly up to about 57 µM)
# Cytochrome P450 2D6 (Homo sapiens), sequence (P10635 whole entry, looked up): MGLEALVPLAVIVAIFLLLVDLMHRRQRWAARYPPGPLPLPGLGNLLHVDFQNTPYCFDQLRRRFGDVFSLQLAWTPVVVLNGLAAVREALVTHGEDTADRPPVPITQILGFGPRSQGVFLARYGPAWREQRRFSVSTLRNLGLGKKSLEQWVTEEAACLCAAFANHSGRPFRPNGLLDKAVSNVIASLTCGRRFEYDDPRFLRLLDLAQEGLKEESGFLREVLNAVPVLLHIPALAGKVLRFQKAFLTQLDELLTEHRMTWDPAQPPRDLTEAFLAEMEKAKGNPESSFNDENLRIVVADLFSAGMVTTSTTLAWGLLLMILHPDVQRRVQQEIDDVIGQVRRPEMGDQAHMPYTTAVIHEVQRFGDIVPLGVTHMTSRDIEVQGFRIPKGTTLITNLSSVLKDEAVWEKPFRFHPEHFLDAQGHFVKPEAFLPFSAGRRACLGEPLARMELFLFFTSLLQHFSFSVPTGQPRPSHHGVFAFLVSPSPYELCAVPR
# Summary of the method: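 P450-Glo CYP2D6 system: proluciferin substrate converted by enzyme to luciferin, read by luminescence proportional to activity. Enzyme-substrate mix with compound 10 min at room temperature, then NADPH regeneration 1 h before detection reagent.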
# [2] = molecular target: Cytochrome P450 2C9 (Homo sapiens) (UniProt P11712); assay: Cytochrome P450 family 2 subfamily C member 9 (CYP2C9) small molecule antagonists: luciferase biochemical (cell-free) qHTS assay (AID 1645842; active = well fitted curve in the direction sought with a large enough effect in the repeat runs; an effect the other way counts as inactive or inconclusive; note: nearly all actives have a fitted effect of over 55% in size; note: potency is the fitted concentration of half-maximal effect; for activity change, negative = inhibition: series mostly up to about 57 µM)
# Cytochrome P450 2C9 (Homo sapiens), sequence (P11712 whole entry, looked up): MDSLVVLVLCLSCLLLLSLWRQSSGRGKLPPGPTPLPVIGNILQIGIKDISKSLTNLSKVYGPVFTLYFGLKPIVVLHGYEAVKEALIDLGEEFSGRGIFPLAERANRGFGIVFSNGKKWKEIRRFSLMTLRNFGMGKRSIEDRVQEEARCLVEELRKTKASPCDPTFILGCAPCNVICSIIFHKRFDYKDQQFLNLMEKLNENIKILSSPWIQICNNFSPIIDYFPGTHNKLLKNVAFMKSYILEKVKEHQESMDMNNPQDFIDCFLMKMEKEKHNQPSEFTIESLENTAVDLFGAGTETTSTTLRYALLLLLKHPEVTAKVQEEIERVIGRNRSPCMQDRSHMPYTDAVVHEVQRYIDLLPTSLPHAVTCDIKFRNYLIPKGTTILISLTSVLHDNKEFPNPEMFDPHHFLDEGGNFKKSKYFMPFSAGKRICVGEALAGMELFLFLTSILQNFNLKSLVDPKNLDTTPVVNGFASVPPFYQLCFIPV
# Summary of the method: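 P450-Glo CYP2C9 system: proluciferin substrate with enzyme in mix containing 0.4% BSA, 10 min at room temperature, then NADPH regeneration solution added and incubated 1 h at 37C. Detection reagent stopped reaction; luminescence read after 20 min as RLU.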
# [3] = Primary qHTS for inhibitors of nuclear receptor binding SET domain protein 2 (NSD2) in an isogenic RCH-ACV NSD2 p.E1099K mutant (9B) (AID 1645876); note: nearly all actives have a fitted effect of over 70% in size; note: potency is the fitted concentration of half-maximal effect
# [4] = molecular target: Calcium and integrin-binding protein 1 (Homo sapiens) (UniProt Q99828); assay: Primary qHTS for Identification of Calcium Integrin Binding Protein 1 (CIB1) Competitor (AID 1508620);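 note: GST tagged CIB1 binding a fluorescein labelled alphaIIb integrin peptide tracer; top concentration of the series differs between compounds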
# Calcium and integrin-binding protein 1 (Homo sapiens), sequence (Q99828 whole entry, looked up): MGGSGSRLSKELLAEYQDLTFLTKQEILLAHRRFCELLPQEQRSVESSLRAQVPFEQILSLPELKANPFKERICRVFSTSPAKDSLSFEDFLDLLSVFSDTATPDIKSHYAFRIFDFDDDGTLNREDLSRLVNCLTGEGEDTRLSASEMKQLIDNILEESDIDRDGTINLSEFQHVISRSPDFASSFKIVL
# Summary of the method: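 CIB1-GST (1 uM final) and compound incubated 15 min at room temperature before adding FITC-alphaIIb peptide tracer (100 nM final). Competition for binding read by fluorescence polarization (ex 480, em 540) after another 15 min at room temperature.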
# [5] = molecular target: Cytochrome P450 3A4 (Homo sapiens) (UniProt P08684); assay: Cytochrome P450 family 3 subfamily A member 4 (CYP3A4) small molecule antagonists: luciferase qHTS assay (AID 1645841; active = well fitted curve in the direction sought with a large enough effect in the repeat runs; an effect the other way counts as inactive or inconclusive; note: nearly all actives have a fitted effect of over 45% in size)
# Cytochrome P450 3A4 (Homo sapiens), sequence (P08684 whole entry, looked up): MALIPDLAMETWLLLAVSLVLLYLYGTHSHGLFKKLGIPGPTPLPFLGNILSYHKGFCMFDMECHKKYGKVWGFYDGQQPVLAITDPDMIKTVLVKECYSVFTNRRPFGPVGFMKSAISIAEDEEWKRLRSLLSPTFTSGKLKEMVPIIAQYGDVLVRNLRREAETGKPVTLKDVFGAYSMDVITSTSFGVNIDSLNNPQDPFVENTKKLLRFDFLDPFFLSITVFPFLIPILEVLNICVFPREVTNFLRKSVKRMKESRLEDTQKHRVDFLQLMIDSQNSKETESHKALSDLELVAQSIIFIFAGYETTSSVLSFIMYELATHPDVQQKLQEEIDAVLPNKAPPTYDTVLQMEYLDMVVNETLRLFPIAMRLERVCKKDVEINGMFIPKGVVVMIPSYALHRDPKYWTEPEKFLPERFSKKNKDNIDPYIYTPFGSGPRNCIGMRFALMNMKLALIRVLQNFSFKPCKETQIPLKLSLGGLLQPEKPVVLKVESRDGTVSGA
# Summary of the method: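 Luminescent CYP3A4 activity readout: compounds plus enzyme-substrate mix 10 min at room temperature, reaction started with NADPH regenerating system for 1 h, stopped with detection reagent, read after 20 min. Ketoconazole served as control.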
# [6] = molecular target: N-terminal Xaa-Pro-Lys N-methyltransferase 1 (Homo sapiens) (UniProt Q9BV86); assay: Confirmatory qHTS for Inhibitors of N-terminal methyltransferase 1 (NTMT1): MTaseGlo Assay (AID 1645874); note: nearly all actives have a fitted effect of over 65% in size; note: potency is the fitted concentration of half-maximal effect;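 for activity change, negative = inhibition: luminescence from SAH made as NTMT1 methylates SPKRIA peptide using SAM; series mostly up to about 100 µM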
# N-terminal Xaa-Pro-Lys N-methyltransferase 1 (Homo sapiens), sequence (Q9BV86 whole entry, looked up): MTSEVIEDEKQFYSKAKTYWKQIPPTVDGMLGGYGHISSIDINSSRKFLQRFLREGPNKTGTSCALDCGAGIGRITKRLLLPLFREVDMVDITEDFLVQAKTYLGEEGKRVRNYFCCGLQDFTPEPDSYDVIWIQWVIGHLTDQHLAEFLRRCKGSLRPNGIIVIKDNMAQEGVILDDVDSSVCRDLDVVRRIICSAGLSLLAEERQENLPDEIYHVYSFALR
# Summary of the method: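 Room-temperature NTMT1 reaction, 30 min, with 100 uM SAM and 1 uM SPKRIA substrate; enzyme 125 nM. Read-out: MTase-Glo luminescence, normalized to no-enzyme and DMSO controls.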
# [7] = Confirmatory qHTS for small molecule stabilizers of the endoplasmic reticulum resident proteome: Secreted ER Calcium Modulated Protein (SERCaMP) assay (AID 1508628); note: series mostly up to about 76 µM; nearly all actives have a fitted effect of over 40% in size
# Summary of the method: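 Reporter secretion upon ER calcium depletion (100 nM thapsigargin, 4 h, 37C) is measured as medium luminescence with coelenterazine, after 16 h compound pretreatment of SH-SY5Y-GLuc-SERCaMP cells; primary at three concentrations up to 38.3 uM, follow-up at 11 (up to 76.6 uM).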
compound,measurement,setting,value
COc1cc2c(cc1OC)-c1[nH]nc(Nc3cccc(F)c3)c1C2,Potency,[1],21.3 µM (active)
same,Potency,[2],8.49 µM (active)
same,Potency,[3],91.6 nM (active)
CC1OC(OC2C(C)OC(OC3C(OC(=O)C45CCC(C)(C)CC4C4=CCC6C7(C)CCC(OC8OC(C(=O)O)C(O)C(O)C8OC8OC(CO)C(O)C(OC9OC(C)C(O)C(O)C9O)C8O)C(C)(CO)C7CCC6(C)C4(C)CC5)OC(CO)C(O)C3O)C(O)C2O)C(O)C(O)C1O (centres undefined),"activity change, negative = inhibition",[4],-1.29% [at 12.4 µM]
same,"activity change, negative = viability loss",[3],2.43% [at 9.23 µM]
Cc1cc(C(N)=O)ccc1-n1c(CCC(=O)O)ccc1-c1ccc(-n2ccnc2)cc1,Potency,[1],0.952 µM (active)
same,Potency,[2],3.38 µM (active)
same,Potency,[3],inactive
Cc1nc2ccc(Oc3ccc(F)cc3)cc2c(=O)n1C[C@H]1CCCN(C(C)C)C1,Potency,[2],inactive
CC[C@H](C)[C@H](NC(=O)[C@H]([C@@H](C)CC)N(C)C(C)=O)C(=O)N[C@H](C(=O)N[C@@H](CC(C)C)C(=O)[C@@]1(C)CO1)[C@@H](C)O,Potency,[4],inactive
same,Potency,[3],12.9 nM (active)
CCOC(=O)c1sc(NC(=O)[C@H](C(C)C)n2c(=O)[nH]c3ccccc3c2=O)nc1C,Potency,[2],4.77 µM (active)
CN1CCN(C2CCC(n3cc(-c4ccc(Oc5ccccc5)cc4)c4c(N)ncnc43)CC2)CC1 (centres undefined),Potency,[1],12 µM (active)
same,Potency,[5],inactive
same,Potency,[2],inactive
same,Potency,[3],20.5 nM (active) and 74.2 nM (active)
O=C(O[C@H]1[C@@H]2C=CO[C@@H](O[C@@H]3O[C@H](CO)[C@@H](O)[C@H](O)[C@H]3O)[C@@H]2[C@@]2(CO)O[C@@H]12)c1ccccc1,Potency,[4],inactive
same,Potency,[3],inactive
COc1cc2occc2c(O[C@@H]2O[C@H](CO)[C@@H](O)[C@H](O)[C@H]2O)c1CCC(=O)O,Potency,[4],inactive
same,Potency,[3],inactive
CC(O)CO[C@@H]1O[C@H](CO)[C@@H](O)[C@H](O)[C@H]1O (some centres undefined),Potency,[4],inactive
same,Potency,[3],inactive
Nc1nccn2c(C3CCC(C(=O)O)CC3)nc(-c3cc4cccc(Cl)c4[nH]3)c12 (centres undefined),Potency,[1],inactive
same,Potency,[3],1.29 µM (active) and 3.72 µM (active)
CC(=O)OC1C(O)C2C(C)C3=CC(=O)OC3(O)CC2C2(C)CCCC(C)(CO)C12 (centres undefined),Potency,[4],inactive
same,Potency,[3],inactive
Cn1cc(S(=O)(=O)c2ccc(Cl)cc2)c2cccc(N3CCNCC3)c21,Potency,[1],13.5 µM (active)
same,Potency,[2],8.49 µM (active)
same,Potency,[3],18300 nM (active)
OC1CCC(Nc2ncc3nc(Nc4c(F)cc(F)cc4F)n([C@H]4CCOC4)c3n2)CC1 (some centres undefined),Potency,[1],inactive
same,Potency,[2],inactive
O=[N+]([O-])c1cccc2[nH]c(CNc3nc(N4CCOCC4)nc4c3ncn4-c3ccsc3)nc12,Potency,[1],inactive
same,Potency,[2],0.952 µM (active)
same,Potency,[3],64.9 nM (active)
CC(=O)OC/C=C(\C)C(CC1C(C)=C(OC(C)=O)C(=O)C2C(C)(C)C(O)CCC12C)OC(C)=O (centres undefined),Potency,[4],inactive
same,Potency,[3],inactive
CN(C)C/C=C/C(=O)Nc1cc2c(Nc3ccc(F)c(Cl)c3)ncnc2cc1OC1CCOC1 (centres undefined),Potency,[1],inactive
same,Potency,[2],15.1 µM (active)
same,Potency,[6],20 µM (active)
same,Potency,[3],2300 nM (active)
Cc1ccc(N)cc1O,outcome,[7],inactive
same,Potency,[1],2.45 µM (active)
same,Potency,[2],20 µM (active)
O=C(O)CC(=O)OC[C@H]1O[C@@H](Oc2ccc3c(c2)OC[C@H]2c4cc5c(cc4O[C@@H]32)OCO5)[C@H](O)[C@@H](O)[C@@H]1O,Potency,[4],inactive
same,Potency,[3],inactive
COc1c2c(c(CO)c3c1C(=O)OC3)OC1(C)CCC3(O)C(C)(C)OC(=O)CCC3(C)C1C2 (centres undefined),Potency,[4],inactive
same,Potency,[3],inactive
CC(C)c1cc(C(=O)N2CC[C@@H](NC(=O)C3CC3)C2)n[nH]1,Potency,[4],inactive
same,Potency,[3],inactive
Cc1cccc(C)c1-n1c(=O)c2cnc(Nc3ccc(N4CCN(C)CC4)cc3)nc2n2c3ccccc3nc12,Potency,[1],inactive
same,Potency,[2],8.49 µM (active)
same,Potency,[3],205 nM (active)
COC(=O)[C@@]1(c2ccc(C)cc2)C[C@H]1CN1CCC(O)(c2ccccc2)CC1,Potency,[1],2.68 µM (active)
C[C@@H]1O[C@@H](O[C@@H]2[C@@H](O)[C@@H](O[C@]3(CO)O[C@H](CO)[C@@H](O)[C@@H]3OC(=O)/C=C/c3ccc(O)cc3)O[C@H](CO)[C@H]2OC(=O)/C=C/c2ccc(O)cc2)[C@H](O)[C@H](O)[C@H]1O[C@@H]1O[C@@H](C)[C@H](O[C@@H]2OC[C@](O)(CO)[C@H]2O)[C@@H](O)[C@H]1O,Potency,[4],inactive
same,outcome,[3],inactive [at 9.23 µM]
CCOc1cc(N2CCC(O)CC2)ccc1Nc1ncc2c(n1)N(C1CCCC1)CCC(=O)N2C,Potency,[1],inactive
same,Potency,[3],2050 nM (active)
CNC(=O)c1ccccc1Nc1cc(Nc2ccc(N3CCOCC3)cc2OC)ncc1C(F)(F)F,Potency,[6],inactive
COc1cc(N2CCC(N3CCN(C)CC3)CC2)ccc1Nc1ncc(Cl)c(-c2c[nH]c3ccccc23)n1,Potency,[6],55.5 µM (active)
